This is a sample that favours compounds with a hit; in the whole collection about 3.6% have one here.
Bead autofluor – flagged as autofluorescent in microsphere protease counterscreen; actives 3.1% (n = 360,000); fluorescence intensity (no concentration beside the values); AID 624483; compound autofluorescence counterscreen, microsphere flow cytometry; active compounds read high; in the data active = fluorescence intensity above about 16000; inconclusive = no clear call, values can overlap the other calls
BoNT A protease – BoNT/A light chain protease inhibitors, primary screen, biochemical, flow cytometry, MLPCN library; Botulinum neurotoxin type A light chain protease (Clostridium botulinum A str. ATCC 3502); inhibition, % at 10 µM; actives 0.17% (n = 360,000); AID 588499, 2011; multiplex microsphere protease substrate cleavage
3CLpro inhibitor – SARS-CoV 3CLpro protease inhibitors, primary screen, biochemical, quenched FRET; actives 0.14% (n = 290,000); inhibition, % at 6 µM; AID 1706, 2009; recombinant SARS-CoV 3CLpro, quenched FRET peptide cleavage; in the data active = inhibition above about 12%
BoNT-F LC inh – BoNT/F light chain protease inhibitors, primary screen, biochemical, flow cytometry, MLPCN library; Botulinum neurotoxin type F light chain protease (Clostridium botulinum); Multiplex microsphere protease cleavage assay; inhibition, % at 10 µM; actives 0.22% (n = 360,000); in the data active = inhibition above about 35%, passing the limit was not always enough; inconclusive = no clear call, values can overlap the other calls
BJeLR viability – MLPCN primary cell-based screen for lethality selective to Ras in HRASV12 cells. BJeLR (HRASV12) viability, CellTiter-Glo ATP luminescence, 48 h. actives 0.17% (n = 300,000). inhibition, % (concentration not given with the values). AID 1554, 2009; in the data active = inhibition above about 50%; inconclusive = no clear call, values can overlap the other calls
Anthrax LF inh2 – Bacillus anthracis LF protease inhibitors, primary screen, biochemical, multiplex microsphere, MLPCN library. Lethal factor (Bacillus anthracis), P15917. inhibition, % at 10 µM. actives 0.12% (n = 360,000). AID 588501, 2011. multiplex microsphere protease cleavage assay
Target sequence (P15917 whole entry, looked up): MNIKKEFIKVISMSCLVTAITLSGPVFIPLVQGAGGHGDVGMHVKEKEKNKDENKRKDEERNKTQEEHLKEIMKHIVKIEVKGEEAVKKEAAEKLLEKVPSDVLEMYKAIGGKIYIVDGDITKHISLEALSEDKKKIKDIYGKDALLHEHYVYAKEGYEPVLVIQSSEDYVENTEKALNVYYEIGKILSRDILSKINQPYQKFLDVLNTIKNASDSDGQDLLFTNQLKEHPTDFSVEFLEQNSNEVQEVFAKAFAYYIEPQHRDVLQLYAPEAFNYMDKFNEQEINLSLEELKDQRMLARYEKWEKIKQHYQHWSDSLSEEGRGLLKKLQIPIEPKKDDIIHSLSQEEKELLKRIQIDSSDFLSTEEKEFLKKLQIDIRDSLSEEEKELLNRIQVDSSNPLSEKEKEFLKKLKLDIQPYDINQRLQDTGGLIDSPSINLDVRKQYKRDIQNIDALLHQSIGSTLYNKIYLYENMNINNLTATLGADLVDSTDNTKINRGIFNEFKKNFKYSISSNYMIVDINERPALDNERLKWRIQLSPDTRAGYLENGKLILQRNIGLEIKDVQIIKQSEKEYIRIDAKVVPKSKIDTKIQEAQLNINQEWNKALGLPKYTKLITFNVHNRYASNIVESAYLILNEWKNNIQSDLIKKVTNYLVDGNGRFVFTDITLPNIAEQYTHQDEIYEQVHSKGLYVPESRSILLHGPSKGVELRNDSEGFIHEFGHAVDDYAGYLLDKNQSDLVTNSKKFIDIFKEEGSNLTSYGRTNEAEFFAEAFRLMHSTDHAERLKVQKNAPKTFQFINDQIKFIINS
Numbers stand for hits; . = inactive; ? = inconclusive; / = not tested or not shown. Rule as the data show it, unless noted: active = inhibition above about 30%; inconclusive = no clear call, values can overlap the other calls; inactive = below that.

SMILES	Bead autofluor	BoNT A protease	3CLpro inhibitor	BoNT-F LC inh	BJeLR viability	Anthrax LF inh2
COc1ccccc1N1CCN(C(=O)CSc2nc(C)cc(=O)[nH]2)CC1	17183	.	.	.	.	.
O=C(CSc1nc2ccc(Nc3nc(N4CCOCC4)nc(N4CCOCC4)n3)cc2s1)N1CCOCC1	.	.	.	.	.	.
C[C@@H](O)C1NC(=O)[C@H](CCCCN)NC(=O)c2cc([N+](=O)[O-])cc(I)c2OCC[C@@H](C(N)=O)NC1=O (some centres not stated)	.	.	.	.	.	.
CC1CCN(C(=S)c2ccc(O)cc2)CC1	22756	.	.	.	.	.
CCOc1nc(C)ccc1-c1noc(-c2ccco2)n1	20107	.	.	.	.	.
CCOc1ccc(OCC)c(NC(=O)CSc2nc3cccnc3n2C)c1	.	.	.	.	.	.
CC1Oc2ccccc2N(Cc2ccccc2F)C1=O (configuration not stated)	/	/	.	/	.	/
Cc1ccc(N2C(=O)CC3(CCCC3)CC2=O)cc1	.	.	.	?	.	32
Cc1cc(N2CCCC2)ccc1NC(=O)COc1ccccc1	.	.	/	.	/	.
CC1CN(C(=O)Nc2ccc3c(c2)OCO3)CC(C)O1 (configuration not stated)	20354	.	.	.	.	.
CC1(C)NC(=O)N(CC(O)COC2CCCCC2)C1=O (configuration not stated)	.	.	.	.	.	.
COc1ccc(NC(=O)CCCC(=O)OCC(F)(F)C(F)F)cc1	.	.	.	.	.	.
C/C(N)=C(/C#N)C(=O)CSc1nnnn1-c1ccc(C)cc1C	19626	.	.	.	.	.
CC(=NNC(=S)N1CC2CCC(CC2)C1)c1cccc(C)n1	.	.	/	45	/	.
CC(=O)c1cccc(OCC(O)CNCCOc2ccc(C)cc2)c1 (configuration not stated)	.	.	.	.	.	.
C(=C\c1ccccc1)/C=N/n1cnnc1	24268	.	.	.	.	.
CC(=O)c1c(C(C)=O)c(C)n(NC(=O)c2ccccc2O)c1C	20975	?	.	.	.	.
O=C(Nc1ccc2c(c1)OCO2)N1CCCC1	.	.	.	.	.	.
Cc1noc(C)c1C(=O)N1CCN(c2ccccc2O)CC1	.	.	/	.	/	.
COc1ccc(NS(=O)(=O)c2cccc(N/C(=N\S(=O)(=O)c3ccccc3)c3ccc(F)cc3)c2)cc1	.	.	.	.	.	.
CN(C)C(CNc1nnnn1-c1ccccc1)c1ccco1 (configuration not stated)	20446	.	.	.	.	.
Cc1cc(C(=O)NN)c2cc(Br)ccc2n1	.	.	.	.	.	.
O=C(Cn1nc(C(F)F)cc1C(F)F)NNC(=S)Nc1ccc([N+](=O)[O-])cc1	.	.	.	.	.	.
O=C(CCC(=O)Nc1ccccc1)NNC(=O)c1cccs1	21744	.	.	.	.	.
Cc1ncsc1C(=O)NCc1ccc(N2CCCC2=O)cc1	16227	.	.	.	.	.
SMILES	Bead autofluor	BoNT A protease	3CLpro inhibitor	BoNT-F LC inh	BJeLR viability	Anthrax LF inh2
O=C(CCCOc1ccccc1)N1CCN(C(=O)c2ccco2)CC1	23020	.	.	.	.	.
O=c1sc(Nc2ccccc2)nc2ccsc12	19370	?	.	.	.	.
Cc1nn(-c2cccc(Cl)c2)c2c1C(c1ccncc1)C(C#N)=C(N)O2 (configuration not stated)	.	.	.	.	.	.
CC1CC(C)CN(C(=O)Cn2c(SCC(=O)N3CCc4ccccc4C3)nc3ccccc32)C1 (configuration not stated)	.	.	.	.	.	.
CC(C)NC(=O)CCNS(=O)(=O)c1ccc(Br)cc1	24137	.	.	.	.	.
CSc1nnc(-c2cccs2)n1-c1ccccc1	20664	.	.	.	.	.
Cc1ccnc(NC(=O)c2ccc(Cl)s2)c1	.	.	.	.	.	.
N#Cc1c2n(c3c(=O)n(Cc4ccc(Cl)cc4)cnc13)CCCCC2	.	.	.	.	.	.

From PubChem
